SARS PLP yeast: SARS-CoV PLP inhibition in yeast; S. cerevisiae expressing SARS-CoV PLpro, growth rescue; Potency, µM (highest dose often 32.9 µM), hits mostly activators; 330,000 tested, 0.19% active; further: nearly all actives have a fitted effect of over 55% in size
Shiga inhibitor: blocks Shiga toxin action in Vero cells; Vero cells, Shiga toxin protein synthesis inhibition reporter; inhibition, % at 38.7 µM; 290,000 tested, 9.2% active; in the data active means inhibition mostly above about 28%, no sharp cut-off; inactive means mostly below about 43%
NS1 function inh: inhibitors of influenza NS1 protein function; Potency, µM (doses to about 46.1 µM); 270,000 tested, 0.4% active; further: actives are rising curves; nearly all actives have a fitted effect of over 50% in size
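Growth recovery, yeast-based: influenza A NS1 expressed in S. cerevisiae causes slow growth, and suppressors are detected by OD600. The parent strain without NS1 is used as positive control.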
Cycloheximide cs: counter-screen for Shiga toxin inhibitors: cycloheximide protein synthesis inhibition; max response, %; cell reporter, cycloheximide protein synthesis inhibition counterscreen; AID 2314; 300,000 tested, 12% active; in the data active means max response mostly above about 13%, no sharp cut-off; inactive means mostly below about 14%; further: read at 38.3 µM for the half of the compounds with a filed dose
Flu NS1 inh: influenza NS1 function inhibition validation; activity change, negative = inhibition, % at 32.9 µM; influenza NS1 function cell assay, 15-point titration; 1,400 tested, under 10 active; shares compounds with NS1 function inh
PR8 titer: influenza virus titer reduction, NS1 project. shares compounds with NS1 function inh. MDCK infected influenza A/PR/8/34, virus titer TCID50; hits give low values. virus titer (log TCID50), log10 TCID50 at 5 µM. 95 tested, 30% active. AID 504647; call rule not given here
Large screens that a line does not name were inactive (follow-up assays come after a bar, where shown). The list is not random: actives were taken first. Their share in the collection is about 12%. Unless noted, the call rests on the fitted dose curve.

CCOC(=O)CC(NS(=O)(=O)c1ccc(OC)c(C)c1)c1cccc([N+](=O)[O-])c1 (centres undefined)	none
Nc1ccccc1OCCOCCOc1ccccc1N	NS1 function inh 5µM | Flu NS1 inh inactive
Nc1ccc(-c2nc3cc(N)ccc3n2CCO)cc1	NS1 function inh 7.9µM | Flu NS1 inh inactive
CCc1cc2c(SCc3nc4sc(C(C)=O)c(C)c4c(=O)[nH]3)ncnc2s1	none
O=C(/C=C/c1ccco1)NC(=S)Nc1cc(-c2nc3ccccc3s2)ccc1Cl	Shiga inhibitor 94, NS1 function inh 10µM, Cycloheximide cs 58 | Flu NS1 inh inactive
O=C(COC(=O)COc1ccc2ccccc2c1)NCC(F)(F)F	none
Cn1nc(-c2ccccc2)c(C#N)c1Sc1cccc(Cl)c1	NS1 function inh inconclusive | Flu NS1 inh inactive
C/C(=N\NC(=O)C1CCCC1)c1ccc(Cl)cc1	Shiga inhibitor 52, NS1 function inh inconclusive, Cycloheximide cs 41 | Flu NS1 inh inactive
O=C(c1ccc2c(c1)OCO2)[C@@H]1[C@@H]2C(=O)N(C3CCCCC3)C(=O)[C@@H]2C2c3ccccc3C=CN21 (some centres undefined)	NS1 function inh 13µM | Flu NS1 inh inactive | PR8 titer inactive
CCOC(=O)Cc1csc(NC(=O)CSc2cc(Cl)ccc2Cl)n1	none
C/C(=N\NC(=S)Nc1ccc(C)c(C)c1)c1ccc(N2CCOCC2)cc1	Shiga inhibitor 24, NS1 function inh 7.9µM, Cycloheximide cs 23 | Flu NS1 inh inconclusive
C/C(=N\NC(=O)Cc1csc(N2CCOCC2)n1)c1ccccc1	SARS PLP yeast inconclusive
O=C(OCCN=C1NS(=O)(=O)c2ccccc21)c1cccnc1	NS1 function inh inconclusive | Flu NS1 inh inactive
C/C(=N\NC(=O)c1[nH]c2c([N+](=O)[O-])cc(C)cc2c1-c1ccccc1)c1cccnc1	NS1 function inh 8.9µM | Flu NS1 inh inactive
Cn1c(SCC(=O)Nc2ccc3c(c2)OCCO3)nnc1C(F)(F)F	none (no result: Shiga inhibitor, NS1 function inh, Cycloheximide cs)
O=S(=O)(c1ccccc1)c1cccc(S(=O)(=O)N2CCCCC2)c1	NS1 function inh 2µM | Flu NS1 inh inactive
COc1ccc(OC)c(C(=O)CC2OC(=O)c3ccccc32)c1 (centres undefined)	none
Cc1cnc(NC(=O)CN(C)S(=O)(=O)c2ccc(Cl)cc2)s1	NS1 function inh 7.9µM | Flu NS1 inh inactive
Cc1ccc(S(=O)(=O)N(c2nc(NC(C)C)nc(NC(C)C)n2)n2cnnc2)cc1	none
O=C(Nc1ccc2ccccc2c1)N1CCN(c2ncccc2C(F)(F)F)CC1	none
CCc1ccc(Nc2nnc(SCC(=O)Nc3cccc(S(=O)(=O)NC4=NCCCCC4)c3)s2)cc1	Shiga inhibitor active, NS1 function inh 11µM, Cycloheximide cs 49 | Flu NS1 inh inactive
Cc1ccc(OCC(=O)N(C)Cc2ccccc2)c([N+](=O)[O-])n1	none
O=C(O)c1ccc(CNC(=O)c2ccc3c(c2)OCCO3)cc1	none
COc1ccc(C(CNC(=O)c2ccc(S(=O)(=O)Nc3ccc(F)cc3)cc2)N(C)C)cc1 (centres undefined)	none
CC(=O)CCc1ccc2oc(C(=O)O)c(C)c2c1	none
O=C1NC(=S)S/C1=C/c1ccc(N2CCOCC2)o1	NS1 function inh 7.9µM | Flu NS1 inh inactive
COc1ccc(C(=O)Oc2cc(/C=N/NC(N)=S)ccc2OC)cc1	SARS PLP yeast inconclusive, NS1 function inh 8.9µM | Flu NS1 inh inactive
COc1cc(C(=O)NC(=S)Nc2ccc(N3CCCC3)cc2)cc(OC)c1OC	NS1 function inh 13µM | Flu NS1 inh inactive
COc1ccc(CN2C(=O)CC(=O)NC2=O)cc1	NS1 function inh 3.5µM | Flu NS1 inh inactive
COc1cc(NS(=O)(=O)c2ccc(N/C=C(\C#N)c3nc4ccccc4o3)cc2)nc(OC)n1	none
O=C(Cc1cc(=O)[nH][nH]1)N/N=C/c1c(Cl)cccc1Cl	NS1 function inh 10µM | Flu NS1 inh inconclusive
Cc1cc(N2CCOCC2)nc2ccc(NC(=O)CCC(=O)N3CCC(C)CC3)cc12	NS1 function inh 5.6µM | Flu NS1 inh inconclusive
COc1cc(/C=N/NC(=O)c2ccc(CSc3nc4ccccc4[nH]3)cc2)cc(OC)c1OC	NS1 function inh 13µM | Flu NS1 inh inconclusive | PR8 titer inactive
COc1ccc2c(c1)C(c1ccccc1)=NNC(c1ccco1)=N2	NS1 function inh inconclusive | Flu NS1 inh inactive
COC(=O)c1ccc(OCCOCCOc2cccc3ccc(C)nc23)cc1	none

High-throughput results deposited in PubChem BioAssay by National Center for Advancing Translational Sciences (NCATS).
